Assay [1] in a line: qHTS assay to identify small molecule agonists of the RXR signaling pathway - cell viability counter screen (AID 1159529). Note: nearly all actives have a fitted effect of over 50% in size. Note: potency is the fitted concentration of half-maximal effect. The settings on record: RXR-alpha-bla HEK293T viability, CellTiter-Glo, 16 h; series mostly up to 76.8 µM. The procedure, abridged: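 Compounds dissolved in DMSO were pinned onto HEK 293T cells carrying a beta-lactamase reporter under RXR-alpha control and incubated 16 hr. Cytotoxicity was then quantified by CellTiter-Glo luminescence.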
Background: qHTS replaces the single test concentration by a dilution series.

The nature of assay [2]: qHTS assay to identify small molecule antagonists of the retinoid acid receptor (RAR) signaling pathway - cell viability counter screen (AID 1159551). Note: nearly all actives have a fitted effect of over 35% in size. The settings on record: C3RL4 cells viability, ATP luminescence (CellTiter-Glo), 6 h; series mostly up to 92.4 µM. The procedure, abridged:
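Measured by luminescent ATP detection, viability reflects C3RL4 cells treated 6 h at 37 C with test chemicals in the presence of 1 uM (final) retinol.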

The nature of assay [3]: qHTS assay to identify small molecule antagonists of the retinoic acid receptor (RAR) signaling pathway (AID 1159552; note: nearly all actives have a fitted effect of over 50% in size; note: potency is the fitted concentration of half-maximal effect). The settings on record: C3RL4 RARE luciferase reporter, retinol-stimulated, 6 h; series mostly up to 92.4 µM. In a few lines:
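Test chemicals and DMSO controls were pin-transferred onto C3RL4 cells a day after seeding; retinol (1 uM final) followed at once. Luminescent reporter output was quantified after 6 hr of co-incubation and 30 min with detection reagent.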

Assay [4] is described as follows: qHTS assay to identify small molecule agonists of the retinoic acid receptor (RAR) signaling pathway (AID 1159553). Note: potency is the fitted concentration of half-maximal effect. Conditions: C3RL4 RARE luciferase reporter, agonist, 6 h; series mostly up to 73.3 µM. In a few lines: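 6 hr compound exposure (DMSO vehicle) of overnight-plated C3RL4 RARE-luc cells at 37 C; luminescence quantified after 30 min RT with luciferase reagent.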

Assay [5] can be described thus: qHTS assay to identify small molecule antagonists of the estrogen related receptor (ERR) signaling pathway - cell viability counter screen (AID 1224818). Conditions: ERR reporter cell line viability counter screen; series mostly up to 46.1 µM. The procedure, abridged: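 Compounds dissolved in DMSO were applied to ERR cells seeded at 2,000 per well 6 h earlier. Cell viability followed 17.5 h later via 30-min CellTiter-Fluor fluorescence.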

Assay [6] in a line: qHTS assay to identify small molecule antagonists of the estrogen related receptor signaling pathway with the pleiotropic PPARgamma coactivator (PGC) cell viability counter screen (AID 1224822). Conditions: ERR/PGC reporter cell line viability counter screen; series mostly up to 46.1 µM. The procedure, abridged:
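Counter screen for cell viability: PGC/ERR cells, 6 h pre-incubation after plating, 17.5 h compound exposure at 37 C, fluorescence from CellTiter-Fluor after 30 min.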

The nature of assay [7]: qHTS assay to identify small molecule antagonists of the estrogen related receptor (ERR) signaling pathway (AID 1224819;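 note: luminescence from an ERR-driven luciferase reporter measured with One-Glo reagent; nearly all actives have a fitted effect of over 50% in size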). The settings on record: ERR reporter cell line, luciferase inhibition; series mostly up to 46.1 µM. The procedure, abridged: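 Compounds dissolved in DMSO were pin-transferred onto ERR cells that had been plated 6 h earlier, and cells were then incubated 18 h at 37 C; signal was luciferase luminescence via One-Glo.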

Assay [8] in a line: qHTS assay to identify small molecule agonists of the estrogen related receptor (ERR) signaling pathway (AID 1224820). Conditions: ERR reporter cell line, luciferase agonist mode; series mostly up to 46.1 µM. In a few lines: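 Following a 6 h settling period, 2,000 ERR cells per well receive DMSO-dissolved compounds by pin tool and incubate 18 h at 37 C; agonist activity is scored from One-Glo luminescence read 30 min post-addition.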

Assay [9] has as its system estrogen-related receptor alpha (ERRalpha) with PGC-1alpha coactivator, human. The assay is described as follows: qHTS assay to identify small molecule antagonists of the estrogen related receptor signaling pathway with the pleiotropic PPARgamma coactivator (PGC) (AID 1224821; calls by dose curve;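 note: lower luminescence signal means antagonism of PGC/ERR signalling; nearly all actives have a fitted effect of over 50% in size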). The settings on record: ERR/PGC reporter cell line, luciferase, antagonist mode; series mostly up to 46.1 µM. The procedure, abridged: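 Screening used NTP's PGC/ERR cells, dosed via pin tool with compound in DMSO alongside positive and negative controls. After 18 h at 37 C, One-Glo reagent sat 30 min at room temperature before luminescence detection.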

The nature of assay [10]: qHTS assay to identify small molecule agonists of the estrogen related receptor signaling pathway with the pleiotropic PPARgamma coactivator (PGC) (AID 1224823). The settings on record: ERR/PGC reporter cell line, luciferase agonist mode; series mostly up to 46.1 µM. In a few lines:
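In this quantitative high-throughput screen, an 18 h, 37 C treatment of PGC/ERR cells with compounds in DMSO preceded a One-Glo luminescence read taken after 30 min at room temperature.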

Values joined by “and” are separate entries in the source; they are usually repeats but may differ in a detail not shown here. Equal entries are not always repeated. Inconclusive results are not listed. Some structures have more than one record in an assay (separate samples or runs), and their calls can disagree. Active and inactive are the calls of the source. Unless noted, calls come from the whole dose curve; as a rule, active = well fitted curve in the direction sought with a large enough effect in the repeat runs; inconclusive = weak or mixed curves; inactive = no such curve, though single readings can be large; an effect the other way counts as inactive or inconclusive.
% is set by controls: 0 for no effect and ±100 for the full control effect.

`Cc1oncc1C(=O)Nc1ccc(C(F)(F)F)cc1`: the Potency in assay [1] was 43.6 µM (active) and inactive; in assay [4], 3.06 µM (active) and 2.98 µM (active). Also, the Potency result in assay [2] and in assay [3] was “inactive” each time. Besides, the compound was called inactive in [5] and in assay [6].
On to `CC(=N\O)/C(C)=N/O`, for which the Potency result in [1], in assay [2] and in [4] was “inactive” each time.
On to `Cc1ccc(/C=N/n2c(-c3ccccc3)csc2=S)cc1`, for which the Potency entry in assay [1], in [2], in assay [3] and in assay [4] was “inactive” each time.
In the case of `CC(C)CCCCCCOC(=O)CCCCC(=O)OCCCCCCC(C)C`, the Potency entry in assay [1], in [3] and in [4] was “inactive” in each case.
Take `N#C/C(=C1/SC[C@@H](c2ccc(Cl)cc2Cl)S1)n1ccnc1`: the Potency result in [1] and in [4] was “inactive” each time.
As to `C/C=C/C=C/CCCCCCCO`, the Potency entry in assay [1] and in assay [4] was “inactive” throughout.
For the compound `O=C(O)c1ccc(CO)o1`, the Potency entry in assay [1], in assay [3] and in [4] was “inactive” in each case.
`O=C(OCCOCCO)c1ccccc1Nc1cccc(C(F)(F)F)c1`: the Potency entry in [1], in [3] and in assay [4] was “inactive” in each case.
Take `CCC(=O)Oc1ccc(/C(CC)=C(\CC)c2ccc(OC(=O)CC)cc2)cc1`: the Potency in assay [1] was 54.9 µM (active). In addition, the Potency entry in [3] is “inactive”.
`c1cc[c]([Bi]([c]2ccccc2)[c]2ccccc2)cc1`: the Potency entry in assay [2] is “inactive”.
As to `C[N+](C)(C)CCOC(N)=O`, the Potency entry in assay [1], in [3] and in assay [4] was “inactive” each time. Besides, the compound was called inactive in assay [5] and in assay [6].
For `OCCSc1ccccc1`, the Potency entry in assay [2] was “inactive”.
For the compound `COc1ccccc1N=Nc1c(S(=O)(=O)O)cc2cc(S(=O)(=O)O)cc(NC(C)=O)c2c1O`, the Potency entry in assay [1], in assay [3] and in assay [4] was “inactive” throughout.
As to `CCCCCC=CCC=CCCCCCCCC(=O)OCC`, in [2], the Potency entry is “inactive”.
Turning to `Cc1cc(OI)c(C(C)C)cc1-c1cc(C(C)C)c(OI)cc1C`, the Potency entry in assay [1], in assay [3] and in assay [4] was “inactive” in each case.
For `CC(COc1ccc(C(C)(C)C)cc1)OS(=O)OCCCl` (centres undefined), the Potency entry in [1] and in assay [4] was “inactive” each time. The Potency in assay [3] was 3.88 µM (active).
Regarding `Cc1cc(S(=O)(=O)O)ccc1N=Nc1c(O)ccc2ccccc12`, the Potency entry in assay [1], in [3] and in assay [4] was “inactive” throughout.
As to `CCCCCCCCCCCCCCC[C@H](O)[C@@H](N)CO`, the Potency result in [1], in assay [3] and in assay [4] was “inactive” each time.
For the compound `Fc1c(F)c(F)c(Br)c(F)c1F`, the Potency result in [1] and in [4] was “inactive” in each case.
As for `CC[C@@H]([C@H](C)O)n1ncn(-c2ccc(N3CCN(c4ccc(OC[C@@H]5CO[C@@](Cn6cncn6)(c6ccc(F)cc6F)C5)cc4)CC3)cc2)c1=O`, the Potency in assay [1] is 4.77 µM (active). In [4], the Potency result was “inactive”.
With `C=CC(C)(C)CC(=O)OC`, the Potency result in [1] and in assay [4] was “inactive” throughout. Further, the Potency in [3] is 15.4 µM (active).
Take `CCOC(=O)c1ccccc1OC`: the Potency result in assay [1], in [3] and in assay [4] was “inactive” each time.
In the case of `O=C(CCCCCCCCC#CI)Oc1ccccc1`, the Potency entry in assay [1] and in assay [4] was “inactive” each time.
With `O=C(CCCN1CCN(c2ccc(F)cc2)CC1)NC1c2ccccc2CSc2ccccc21` (centres undefined), in [2], the Potency entry was “inactive”.
As for `CC(=O)N(c1onc(C)c1C)S(=O)(=O)c1ccc(N)cc1`, the Potency entry in assay [1], in assay [3] and in assay [4] was “inactive” in each case.
Take `CC(=O)Oc1ccc2c(c1)CC[C@@H]1[C@@H]2CC[C@]2(C)[C@@H](O)CC[C@@H]12`: the Potency entry in assay [1] and in assay [4] was “inactive” throughout.
`O=C(N/N=C/c1ccc([N+](=O)[O-])o1)c1ccc(O)cc1`: the Potency entry in [1] and in assay [4] was “inactive” throughout.
Regarding `CCCCCCCC/C=C\CCCCCCCC(=O)OC(CO)CO`, the Potency result in assay [1] and in [4] was “inactive” each time.
Turning to `C[C@]12CCC(=O)C=C1C=C[C@@H]1[C@@H]2CC[C@@]2(C)[C@H]1CC[C@@]21CCC(=O)O1`, the Potency result in assay [1] and in assay [4] was “inactive” throughout.
Turning to `COc1cc2[nH]c(=O)[nH]c(=O)c2cc1OC`, the Potency entry in assay [1], in [3] and in [4] was “inactive” in each case.
With `c1ccc(COCc2ccccc2)cc1`, the Potency result in assay [1], in assay [3] and in [4] was “inactive” in each case.
Regarding `C=CC(C)(O)CCCC(C)CCCC(C)CCCC(C)C` (centres undefined), the Potency result in assay [1], in [3] and in assay [4] was “inactive” each time.
Regarding `COC(=O)CC(=O)C(C)(C)C`, the Potency result in [2] was “inactive”.
For the compound `CCN(CC)CCNC(=O)c1ccc(NC(C)=O)cc1`, the Potency entry in assay [1], in assay [3] and in [4] was “inactive” throughout. For the same compound, the result in assay [5] and in assay [6] was inactive.
As for `CCCCCCCCCCCCCCCCBr`, the activity change, negative = cytotoxicity in [1] was 2.29% [at 15.8 µM] (inactive). Further, in assay [3], the activity, negative = inhibition is -1.48% [at 19 µM] (inactive). Further, the Potency result in [4] is “inactive”.
In the case of `Cc1oc(C)c(C(=O)Nc2ccccc2)c1C`, the Potency result in assay [1], in assay [3] and in [4] was “inactive” in each case.
`COCCOC`: the Potency result in [1] and in [4] was “inactive” each time. Moreover, the Potency in [3] was 6.54 µM (active).
With `O=Cc1c(Cl)cccc1Cl`, the Potency entry in assay [1], in assay [3] and in assay [4] was “inactive” each time.
Consider `CCCCCCCCSCCO`, for which the Potency entry in assay [1], in assay [3] and in assay [4] was “inactive” in each case.
In the case of `NCC1CCCC(CN)C1` (centres undefined), the Potency result in [1], in assay [3] and in [4] was “inactive” in each case.
With `CCOC(=O)C(C)Oc1ccc(Oc2nc3ccc(Cl)cc3o2)cc1` (centres undefined), the Potency entry in assay [1] and in assay [3] was “inactive” in each case.
Take `NC(=O)Cn1c(=O)cc(CCN2CCN(c3nccc4sccc34)CC2)c2ccc(F)cc21`: the Potency result in assay [2] was “inactive”.
Consider `Cc1occc1C(=O)Nc1ccc(C(=O)N2CCC(F)(F)/C(=C\C(=O)N3CCC(N4CCCCC4)CC3)c3ccccc32)cc1`, for which the Potency entry in assay [2], in [3] and in assay [4] was “inactive” in each case.
`CC(C)C(OC(=O)c1ccccc1)C(C)(C)COC(=O)c1ccccc1` (centres undefined): in assay [3], the Potency entry was “inactive”.
Regarding `NC(=O)N(O)[C@@H]1COc2cc(OCc3ccccc3)ccc21`, in assay [2], the Potency result was “inactive”.
For the compound `CCCCN(CCCC)CCCOC(=O)c1ccc(N)cc1`, the Potency entry in assay [2], in assay [3] and in assay [4] was “inactive” in each case.
Turning to `O=C(Nc1ccccc1)Nc1ccccc1`, the Potency result in [2] and in [3] was “inactive” throughout. The Potency in assay [4] was 2.18 µM (active).
Regarding `CC1=C(/C=C/C(C)=C\C=C\C(C)=C\C(=O)O)C(C)(C)CCC1`, the Potency entry in assay [2] and in assay [3] was “inactive” each time. In addition, in assay [4], the Potency is 0.0686 µM (active).
As for `CCC(C(=O)OCCOCCN(CC)CC)c1ccccc1` (centres undefined), the Potency entry in assay [2], in assay [3] and in [4] was “inactive” each time.
As to `CCCc1c(OCCCOc2ccc(OCC(=O)O)cc2)ccc(C(C)=O)c1O`, the outcome in assay [5], in assay [8] and in assay [6] was inactive. In addition, the Potency result in assay [7], in assay [9] and in assay [10] was “inactive” throughout.

Values taken from PubChem BioAssay (Tox21).
